Experimental data from ChEMBL document CHEMBL3988442, “University of Dundee, Small-Polar-MMV Screening Library” (2021).
The campaign covered roughly 48,000 compounds. About 13,000 (27%) showed an effect of 50% or more. Some of the results follow.

system: Wolbachia pipientis; assay: Anti-Wolbachia Cell-Based Screen; format: functional; design: scale not given: in the data most compounds retested in dose-response had high values; conditions: 5 µM

Row | SMILES | Percent Effect
1 | O=c1[nH]c(CN2CCN(CC(F)(F)F)CC2)nc2ccccc12 | -9.937%
2 | O=C(O)C(F)(F)F.O=C(c1ccsc1)N1CCc2c(COCC3CC3)cncc2C1 | -5.644%
3 | Cc1noc(C2CN(S(=O)(=O)C3CC3)Cc3ccnn3C2)n1 (configuration not stated) | -3.92%
4 | COC[C@]12COC[C@H]1CN(C(=O)C1CCSCC1)C2 | -5.007%
5 | CN(C)c1ncnc2c1CCN(C(=O)CN1CCCCC1)C2 | -9.788%
6 | O=C(COCC1CC1)N1CCN(C(=O)Cc2ccccn2)CC1 | 1.286%
7 | CCN(C(=O)c1ccc2nnc(C3CCN(CCOC)C3)n2c1)C(C)C.O=C(O)C(F)(F)F (configuration not stated) | 2.172%
8 | CCC(=O)N1CCC(c2nc(N3CCOCC3)ncc2S(C)(=O)=O)CC1 | 98.3%
9 | CN(C)CC(=O)N1CCC2(CCc3ccc(-c4ccncc4)cc32)CC1.O=C(O)C(F)(F)F.O=C(O)C(F)(F)F | -5.921%
10 | Cn1cc(CN2CCC(CCC(=O)NCc3ccc(F)cc3)CC2)cn1 | -6.777%
11 | CC(C)(C)CC(=O)NC[C@H]1OC[C@@H](NC2CCC(F)(F)CC2)[C@@H]1O | -11.06%
12 | Cc1cnn(CC(C)NCc2cc(=O)n3ccccc3n2)c1 (configuration not stated) | 4.155%
13 | Cc1cc(-c2ccc(C(C)N3CCCCC3)cc2)cnc1N (configuration not stated) | 11.64%
14 | CCc1nnsc1C(=O)NC1CCN(CCOc2ccc(Br)cc2)CC1 | -5.495%
15 | CCCC(=O)N1CCC(Nc2nc(O)cc(-c3ccsc3)n2)CC1 | 101%
16 | CN(Cc1ccccc1)CC1CC2(CO1)CN(Cc1nccs1)C2 (configuration not stated) | 11.68%
17 | CCc1ccc(CN2CCC(=O)N(CC3CC3)C(C(C)C)C2)nc1 (configuration not stated) | -6.583%
18 | COc1ccc(-c2nc(CCNc3nnc(C)c(C)c3C#N)co2)cc1 | 14.52%
19 | CCOC(=O)c1sc2ccsc2c1CN.Cl | -6.159%
20 | CN(C)c1ccc(NC(=O)CN2CCS(=O)(=O)CC2)cn1 | 10.44%
21 | O=C(C1CCCC1)N1CCOC(c2nc(-c3ncccn3)no2)C1 (configuration not stated) | 90.83%
22 | Cc1nc(C2CCCN(C(=O)c3ccc(OCC4CC4)cc3)C2)no1 (configuration not stated) | -3.23%
23 | Cc1cnc(N2CCN(C)CC2)nc1-c1ccnn1C | -36.32%
24 | O=C(C1CC=CC1)N1CC[C@@H]2O[C@H](COCC3CCOCC3)CC[C@@H]21 | 2.259%
25 | OC1(c2cn(C3CCN(C4CCSC4)CC3)nn2)CCCC1 (configuration not stated) | -22.68%
26 | COCCC1(CO)CCCN(Cc2ccncc2)C1 (configuration not stated) | -9.658%

Row | SMILES | Percent Effect
27 | CC1=N[C@@]2(CC[C@@H]3CN(CC4CC4)C[C@@H]32)C(=O)N1CC1CC1.O=C(O)C(F)(F)F | 106.2%
28 | COc1ccc2[nH]nc(CN3CCN(Cc4cccc(F)c4)CC3)c2c1 | -9.903%
29 | O=C(CCn1c(=O)oc2ccccc21)NCC(O)c1ccccc1 (configuration not stated) | 124.9%
30 | Cc1nn(C)c(C)c1CNCc1cccnc1N1CCOCC1 | 117.5%
31 | Cc1nc(N2CCCC2)nc2c1CCN(C(=O)N1CCCC1)CC2 | 98.24%
32 | CC(=O)N1CCC(C(=O)N(C)[C@@H]2CCC[C@@H](N3CCCC3)[C@@H]2O)CC1 | -16.02%
33 | Cc1nccn1-c1ccc(N2CCC(N[C@H](C)C(C)C)CC2)cc1 | 17.33%
34 | CC(c1ccco1)N(C(=O)NCc1ccon1)C1CC1 (configuration not stated) | 5.216%
35 | Cc1ccc(NC2CCN(C(=O)c3ccncc3)CC2)nn1 | 119.5%
36 | Cn1ccc(C(=O)NC2CCC23CCN(C(=O)c2ccccn2)CC3)c1 (configuration not stated) | -6.667%
37 | C[C@H]1C[C@H]2CN(C(=O)C3=CCCCC3)CC[C@H]2O1 | -8.819%
38 | CN(C)c1ccc(CN2C[C@H]3CC[C@@H]2CN(C2CCOCC2)C3)cn1 | 13.91%
39 | CCc1cc(CNC(=O)Nc2cc(F)ccc2N2CCCCC2)on1 | -38%
40 | CC(C)NC(=O)N1CCC2(CC1)NC(=O)[C@H]1CN(C(=O)N(C)C)C[C@H]12 | -13.82%
41 | CO[C@H]1CO[C@@]2(CCCN(C(=O)C3CC=CC3)C2)C1 | 107.2%
42 | CS(=O)(=O)N1CC[C@]2(C[C@@H](OCC3CCC3)CO2)C1 | 0.0763%
43 | CC(C)CN(C(=O)COc1ccc(C(N)=O)cc1)C1CCN(C)CC1 | -11.28%
44 | CN(CC(F)(F)F)C(=O)CNC(=O)N1CCCC(C(F)(F)F)C1 (configuration not stated) | 92.98%
45 | CN(C)C(=O)[C@@H]1C[C@@H]2CCN(C3CCOCC3)C[C@@H]2O1 | 104.3%
46 | CN(Cc1cnn(C)c1)C(=O)CN1CCCCC1Cn1cncn1 (configuration not stated) | -1.261%
47 | Cc1nc(C)n(CC(C)C(=O)N2CCCN(C3CCCC3)CC2)n1 (configuration not stated) | -15.63%
48 | CC(C)(C)CN1CCN2C(=O)N(C3CCCCC3)C[C@H]2C1 | -7.444%
49 | CCOCc1ccccc1NC(=O)NC1CCN(C2CCCC2)C1 (configuration not stated) | -8.399%
50 | Cc1ccc(C2CCCCCN2CCCS(C)(=O)=O)o1 (configuration not stated) | -22.51%
51 | COc1ccc(C)cc1-n1cnnc1CC1CCNCC1 | 5.267%
52 | CC(C)c1noc(CN2CCN(C(=O)c3cccnc3O)CC2)n1 | 109.3%
